# Inconclusive results are not listed. Activity calls are given as the source filed them. Unless noted, the call rests on the fitted dose curve; in most records, active means well fitted curve in the direction sought with a large enough effect; inconclusive means small, poorly fitted or top-dose-only effect, or another doubt; inactive means no such curve, though single readings can be large; an effect the other way counts as inactive or inconclusive.
# Tests used:
# [1] = P-glycoprotein substrates identified in KB-8-5-11 adenocarcinoma cell line, qHTS therapeutic library screen (AID 1346987); further: on the % scale 0 is the no-effect control and ±100 the full control effect; nearly all actives have a fitted effect of over 65% in size
# Outline: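 KB-8-5-11: colchicine-selected sub-line of KB-3-1 over-expressing P-gp; assay medium lacked colchicine. 72 h drug exposure at 37 degree C, CellTiter-Glo.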
# [2] = target: N-terminal Xaa-Pro-Lys N-methyltransferase 1 (Homo sapiens) (UniProt Q9BV86); test: Confirmatory qHTS for Inhibitors of N-terminal methyltransferase 1 (NTMT1): MTaseGlo Assay (AID 1645874); further: potency means the concentration at half of the fitted maximal effect; nearly all actives have a fitted effect of over 65% in size
# Outline: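 qHTS format: NTMT1 125 nM, SAM 100 uM, peptide SPKRIA 1 uM final; 15 min compound preincubation, 30 min reaction at room temperature. MTase-Glo luminescence.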
# [3] = target: Catechol O-methyltransferase (Homo sapiens) (UniProt P21964); test: Confirmatory Screen for Target Class Profiling of Small Molecule Inhibitors of Methyltransferases (AID 1745852; calls by dose curve; further: potency means the concentration at half of the fitted maximal effect); details: MTase-Glo luminescence, SAH detection, recombinant enzyme; measured here: COMT max response; stronger effect = lower value
# [4] = target: Guanidinoacetate N-methyltransferase (Homo sapiens) (UniProt Q14353); test: as above; details: activity change, negative = inhibition: at 57.3 µM (top of the series) unless noted
# [5] = target: Nicotinamide N-methyltransferase (Homo sapiens) (UniProt P40261); test: as above; details: MTase-Glo luminescence, SAH detection, recombinant enzyme; measured here: NNMT max response; stronger effect = lower value
# [6] = target: Phenylethanolamine N-methyltransferase (Homo sapiens) (UniProt P11086); test: as above; details: MTase-Glo luminescence, SAH detection, recombinant enzyme; measured here: PNMT max response; stronger effect = lower value
# [7] = target: Glutathione peroxidase 1 (Homo sapiens) (UniProt P07203); test: Primary qHTS Assay for Inhibitors of Recombinant Selenoprotein Glutathione Peroxidase 1 (GPX1) (AID 1845191); further: on the % scale 0 is the no-effect control and ±100 the full control effect; nearly all actives have a fitted effect of over 65% in size
# Outline: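 GR-coupled assay: compounds preincubated 30 min at room temperature with GPX1, then reaction started with CHP; final 10 nM GPX1, 1 mM GSH, 0.5 mM CHP, 0.5 mM NADPH, 100 nM GR, 0.01% BSA, pH 7.5 Tris buffer. NADPH fluorescence (340/450 nm) read at 0 and 15 min.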
# Sequence of Glutathione peroxidase 1 (Homo sapiens) (P07203 whole entry, looked up): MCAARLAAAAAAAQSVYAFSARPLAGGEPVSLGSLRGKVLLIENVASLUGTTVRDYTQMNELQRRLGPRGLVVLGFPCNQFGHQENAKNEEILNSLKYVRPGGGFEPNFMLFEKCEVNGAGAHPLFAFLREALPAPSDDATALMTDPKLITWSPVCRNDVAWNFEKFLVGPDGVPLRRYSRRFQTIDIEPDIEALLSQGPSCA
# Sequence of Catechol O-methyltransferase (Homo sapiens) (P21964 whole entry, looked up): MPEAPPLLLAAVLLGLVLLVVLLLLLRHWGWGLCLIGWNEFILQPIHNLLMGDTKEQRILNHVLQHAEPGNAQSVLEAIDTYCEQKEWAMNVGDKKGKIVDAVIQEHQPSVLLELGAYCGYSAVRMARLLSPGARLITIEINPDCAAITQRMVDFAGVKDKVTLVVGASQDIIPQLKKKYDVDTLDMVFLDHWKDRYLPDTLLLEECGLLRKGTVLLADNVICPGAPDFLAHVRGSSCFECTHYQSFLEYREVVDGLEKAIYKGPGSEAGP
# Sequence of Nicotinamide N-methyltransferase (Homo sapiens) (P40261 whole entry, looked up): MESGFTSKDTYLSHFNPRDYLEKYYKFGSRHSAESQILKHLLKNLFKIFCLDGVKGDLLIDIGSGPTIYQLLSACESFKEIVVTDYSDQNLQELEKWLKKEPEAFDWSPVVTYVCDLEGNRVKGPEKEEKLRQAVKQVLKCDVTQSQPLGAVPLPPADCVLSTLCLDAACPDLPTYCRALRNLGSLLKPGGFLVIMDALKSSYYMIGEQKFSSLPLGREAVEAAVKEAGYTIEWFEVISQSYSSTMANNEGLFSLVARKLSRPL
# Sequence of N-terminal Xaa-Pro-Lys N-methyltransferase 1 (Homo sapiens) (Q9BV86 whole entry, looked up): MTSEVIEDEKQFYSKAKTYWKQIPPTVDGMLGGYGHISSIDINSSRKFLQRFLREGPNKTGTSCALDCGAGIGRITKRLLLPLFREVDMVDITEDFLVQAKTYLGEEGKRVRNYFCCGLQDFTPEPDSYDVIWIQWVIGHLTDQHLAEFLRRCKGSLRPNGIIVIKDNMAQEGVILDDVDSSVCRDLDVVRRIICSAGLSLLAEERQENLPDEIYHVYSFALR
# Sequence of Phenylethanolamine N-methyltransferase (Homo sapiens) (P11086 whole entry, looked up): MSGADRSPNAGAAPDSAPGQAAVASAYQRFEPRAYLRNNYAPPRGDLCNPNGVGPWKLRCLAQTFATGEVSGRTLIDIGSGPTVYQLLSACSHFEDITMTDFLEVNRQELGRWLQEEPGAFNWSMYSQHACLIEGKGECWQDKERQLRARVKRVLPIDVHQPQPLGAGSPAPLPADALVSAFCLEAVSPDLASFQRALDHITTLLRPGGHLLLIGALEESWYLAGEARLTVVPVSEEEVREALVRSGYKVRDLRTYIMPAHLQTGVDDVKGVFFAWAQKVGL
structure (smiles),measurement,setting,value
CN(C)c1ccc(Nc2c3ccc(NC(=O)CCN4CCCC4)cc3nc3cc(NC(=O)CCN4CCCC4)ccc23)cc1,Potency,[1],inactive
same,Potency,[2],6.49 µM (active)
same,activity,[3],-13%
same,Potency,[4],24.1 µM (active)
same,activity,[5],-39.2%
same,activity,[6],-14.2%
same,Potency,[7],inactive

# — PubChem BioAssay (NCATS)
